The record followed here is PubChem BioAssay (NCATS).

Results filed as inconclusive are left out. The source made the active and inactive calls. Unless noted, calls come from the whole dose curve; as a rule, active = well fitted curve in either direction with a large enough effect (not every such curve was filed as active); inconclusive = small, poorly fitted or top-dose-only effect, or another doubt; inactive = flat fitted curve, though single readings scatter.

Sequence of Cytochrome P450 1A2 (Homo sapiens) (P05177 whole entry, looked up): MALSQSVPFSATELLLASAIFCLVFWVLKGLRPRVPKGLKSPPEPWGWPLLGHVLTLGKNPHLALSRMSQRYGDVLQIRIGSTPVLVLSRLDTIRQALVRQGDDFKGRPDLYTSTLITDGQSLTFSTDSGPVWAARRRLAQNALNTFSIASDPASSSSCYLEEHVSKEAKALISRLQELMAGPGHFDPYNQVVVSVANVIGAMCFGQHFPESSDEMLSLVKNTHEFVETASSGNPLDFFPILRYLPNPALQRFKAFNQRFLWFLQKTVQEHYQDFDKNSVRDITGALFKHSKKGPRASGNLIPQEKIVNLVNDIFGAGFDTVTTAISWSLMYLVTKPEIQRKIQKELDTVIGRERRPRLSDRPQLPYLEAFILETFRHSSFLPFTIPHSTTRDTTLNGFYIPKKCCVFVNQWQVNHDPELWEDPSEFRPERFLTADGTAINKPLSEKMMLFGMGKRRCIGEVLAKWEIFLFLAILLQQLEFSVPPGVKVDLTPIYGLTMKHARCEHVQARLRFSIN

The target of the first experiment is Cytochrome P450 1A2 (Homo sapiens) (UniProt P05177). The experiment is described as follows: p450-cyp1a2 (AID 410; calls by dose curve; note: potency is the fitted concentration of half-maximal effect;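 for activity change, negative = inhibition: -100% = full effect of reference inhibitor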). The note with it: recombinant CYP1A2, luciferin-ME demethylation, luminescence; series mostly up to 57 µM. The procedure, abridged:
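Luminescent readout of luciferin formed from Luciferin-ME by human CYP1A2; data normalized against complete inhibition by 57 uM furafylline. Enzyme 20nM, substrate 100uM at Km, 100mM KPO4 buffer, 60 min reaction at room temperature.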
Consider `COc1cccc(Cn2c(=O)c(-c3cccs3)nc3cnc(N4CCN(C)CC4)nc32)c1`, for which the Potency was 5.01 µM (active).

As for `Cn1c(=O)c(-c2ccc(Cl)cc2)nc2cnc(Oc3ccccc3)nc21`, the Potency was 0.2 µM (active).

With `O=C(c1ccncc1)N1CCC2(CC1)CN(c1ccc(-c3ccccc3)cc1)C2`, the Potency result was “inactive”.

As to `COCCn1c(=O)c(-c2ccc(OC)cc2)nc2cnc(Oc3cccc(Cl)c3)nc21`, the Potency was 6.31 µM (active).

In the case of `O=S(=O)(c1ccccc1)N1CCC2(CCN(c3ncccn3)CC2)CC1`, the Potency entry is “inactive”.

`O=S(=O)(c1ccccc1)N1CCC[C@@]2(CCN(C(c3ccccc3)c3ccccc3)C2)C1`: the Potency result is “inactive”.

For `COc1ccc(CNc2nc(-c3ccccc3CN(C)C)nc3ccccc23)c(OC)c1`, the Potency is 10 µM (active).

Take `Cn1c(=O)cnc2cnc(Nc3ccccc3)nc21`: the Potency was 2 µM (active).

With `O=C(Oc1ccccc1)N1CCC2(CCCN(c3cccc(-c4ccccc4)c3)C2)CC1`, the Potency entry was “inactive”.

Take `COc1ccccc1CNc1cc(-c2cccc(NS(C)(=O)=O)c2)ncn1`: the Potency is 15.8 µM (active).

With `O=C(Oc1ccccc1)N1CCC2(CCCN(c3ncccn3)C2)CC1`, the Potency was 10 µM (active).

`COc1ccc(-n2c(=O)c(-c3ccc(Cl)cc3)nc3cnc(N4CCOCC4)nc32)cc1`: the Potency was 15.8 µM (active).

On to `O=C(c1csnn1)N1CCC2(CCCN(c3ccc(-c4ccccc4)cc3)C2)CC1`, for which the Potency result is “inactive”.

`Cn1c(=O)c(-c2ccccc2)nc2cnc(Oc3ccccc3)nc21`: the Potency is 2 µM (active).

Take `COc1ccc(Oc2ncc3nc(-c4cccs4)c(=O)n(Cc4cccc(OC)c4)c3n2)cc1`: the Potency result was “inactive”.

Consider `COc1ncc2nc(C)c(=O)n(CCC#N)c2n1`, for which the Potency was 15.8 µM (active).

Turning to `CCNc1ncc2nc(-c3ccc(Cl)cc3)c(=O)n(C3CC3)c2n1`, the Potency is 0.501 µM (active).

For the compound `Cc1cccc(CNc2cc(-c3ccc(N(C)C)cc3)ncn2)c1`, the Potency was 1 µM (active).

System in the next experiment: not listed separately
The experiment is described as follows: NFAT Signaling Pathway (AID 444).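 Note: carbachol stimulus at about its EC50 of 1 µM final; % is set by controls: 0 for no effect and ±100 for the full control effect.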 As to conditions: Jurkat NFAT-bla M1, carbachol, beta-lactamase ratio, 5 h; at 7.69 µM (top of the series) unless noted. The procedure, abridged: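 Read-out: CCF4 FRET ratio (460 nm/530 nm) after 1 h RT dye loading, used for %activity and AC50 from titration series. Cells: Jurkat NFAT-β-lactamase/M1 line, treated with compound plus 1 uM carbachol for 5 h, 37 °C.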
On to `COc1cccc(Cn2c(=O)c(-c3cccs3)nc3cnc(N4CCN(C)CC4)nc32)c1`, for which the activity change, negative = inhibition was 160% [activator] (active).

With `O=C(c1ccncc1)N1CCC2(CC1)CN(c1ccc(-c3ccccc3)cc1)C2`, the activity change, negative = inhibition was 17.4% (inactive).

With `COCCn1c(=O)c(-c2ccc(OC)cc2)nc2cnc(Oc3cccc(Cl)c3)nc21`, the activity change, negative = inhibition was -0.562% (inactive).

With `O=S(=O)(c1ccccc1)N1CCC2(CCN(c3ncccn3)CC2)CC1`, the activity change, negative = inhibition is -15.7% (inactive).

As to `O=S(=O)(c1ccccc1)N1CCC[C@@]2(CCN(C(c3ccccc3)c3ccccc3)C2)C1`, the activity change, negative = inhibition is -29.6% (inactive).

With `COc1ccc(CNc2nc(-c3ccccc3CN(C)C)nc3ccccc23)c(OC)c1`, the activity change, negative = inhibition is -28% (inactive).

As to `Cn1c(=O)cnc2cnc(Nc3ccccc3)nc21`, the activity change, negative = inhibition is -6.55% (inactive).

For the compound `O=C(Oc1ccccc1)N1CCC2(CCCN(c3cccc(-c4ccccc4)c3)C2)CC1`, the activity change, negative = inhibition was -27.7% (inactive).

`O=C(Oc1ccccc1)N1CCC2(CCCN(c3ncccn3)C2)CC1`: the activity change, negative = inhibition was -6.42% (inactive).

As for `COc1ccc(-n2c(=O)c(-c3ccc(Cl)cc3)nc3cnc(N4CCOCC4)nc32)cc1`, the activity change, negative = inhibition was 23.6% (inactive).

For the compound `O=C(c1csnn1)N1CCC2(CCCN(c3ccc(-c4ccccc4)cc3)C2)CC1`, the activity change, negative = inhibition was -15.8% (inactive).

As to `Cn1c(=O)c(-c2ccccc2)nc2cnc(Oc3ccccc3)nc21`, the activity change, negative = inhibition is 7.65% (inactive).

For the compound `COc1ccc(Oc2ncc3nc(-c4cccs4)c(=O)n(Cc4cccc(OC)c4)c3n2)cc1`, the activity change, negative = inhibition is -5.95% (inactive).

On to `COc1ncc2nc(C)c(=O)n(CCC#N)c2n1`, for which the activity change, negative = inhibition is -6.19% (inactive).

`CCNc1ncc2nc(-c3ccc(Cl)cc3)c(=O)n(C3CC3)c2n1`: the activity change, negative = inhibition is -4.85% (inactive).

As to `Cc1cccc(CNc2cc(-c3ccc(N(C)C)cc3)ncn2)c1`, the activity change, negative = inhibition was -5.57% (inactive).

System in the next experiment: not listed separately
Kind of experiment: Stat Signaling Pathway (AID 446).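 Note: ME-180 cervical cancer cells given 40 pM IL-6 alongside compound; SIE-controlled beta-lactamase reporter measured as 460/530 nm FRET emission ratio; % is set by controls: 0 for no effect and ±100 for the full control effect.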 The note with it: ME-180 (cervical carcinoma) SIE beta-lactamase reporter, IL-6 stimulated, 5 h; at 7.69 µM (top of the series) unless noted. The procedure, abridged:
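ME-180 cells carrying a SIE-driven beta-lactamase reporter are stimulated with 40 pM IL-6 for 5 h at 37C in the presence of compound. The 460/530 nm FRET substrate ratio is read after 2.5 h at RT. Data are normalised to 300 pM IL-6 and to 125 nM JAK inhibitor controls.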
Consider `Cn1c(=O)c(-c2ccc(Cl)cc2)nc2cnc(Oc3ccccc3)nc21`, for which the activity, negative = inhibition was 2.85% (inactive).

Consider `O=C(c1ccncc1)N1CCC2(CC1)CN(c1ccc(-c3ccccc3)cc1)C2`, for which the activity, negative = inhibition was -19.8% (inactive).

Regarding `N#Cc1ccc(CN2CC3(CCN(C(=O)c4ccncc4)CC3)C2)cc1`, the activity, negative = inhibition was 6.61% (inactive).

On to `COCCn1c(=O)c(-c2ccc(OC)cc2)nc2cnc(Oc3cccc(Cl)c3)nc21`, for which the activity, negative = inhibition was 21.8% (inactive).

In the case of `O=C(c1cc(C(F)(F)F)cc(C(F)(F)F)c1)N1CCC2(CCCN(c3ccccn3)C2)CC1`, the activity, negative = inhibition was -14.7% (inactive).

Turning to `O=S(=O)(c1ccccc1)N1CCC2(CCN(c3ncccn3)CC2)CC1`, the activity, negative = inhibition is -15.6% (inactive).

For `O=S(=O)(c1ccccc1)N1CCC[C@@]2(CCN(C(c3ccccc3)c3ccccc3)C2)C1`, the activity, negative = inhibition is 13.8% (inactive).

Take `O=S(=O)(c1ccccc1)N1CCC2(CCCN(Cc3ccccc3)C2)CC1`: the activity, negative = inhibition was 5.57% (inactive).

Turning to `O=C(c1csnn1)N1CCC2(CCCN(c3ccccn3)C2)CC1`, the activity, negative = inhibition was 9.35% (inactive).

For `COc1ccc(C(=O)N2CCC3(CCCN(Cc4nccs4)C3)CC2)cc1`, the activity, negative = inhibition was -4.62% (inactive).

With `COc1ccc(CNc2nc(-c3ccccc3CN(C)C)nc3ccccc23)c(OC)c1`, the activity, negative = inhibition was -17.2% (inactive).

`Cn1cccc1C(=O)N1CCC2(CCCN(Cc3nccs3)C2)CC1`: the activity, negative = inhibition was -8.95% (inactive).

On to `Cn1c(=O)cnc2cnc(Nc3ccccc3)nc21`, for which the activity, negative = inhibition was -16.6% (inactive).

For `O=C(c1cnccn1)N1CCC2(CC1)CN(Cc1ccccc1)C2`, the activity, negative = inhibition was 2.48% (inactive).

In the case of `O=C(Oc1ccccc1)N1CCC2(CCCN(c3cccc(-c4ccccc4)c3)C2)CC1`, the activity, negative = inhibition was 2.68% (inactive).

For the compound `CS(=O)(=O)N1CCC2(CCN(Cc3ccc(C#N)cc3)CC2)CC1`, the activity, negative = inhibition was 3.96% (inactive).

Take `COc1ccc(C(=O)N2CCC3(CCCN(c4ccncc4)C3)CC2)cc1`: the activity, negative = inhibition is 8.4% (inactive).

For `CC(=O)N1CCC2(CCN(Cc3ccc(C#N)cc3)CC2)CC1`, the activity, negative = inhibition was 6.19% (inactive).

Regarding `COc1ccccc1CNc1cc(-c2cccc(NS(C)(=O)=O)c2)ncn1`, the activity, negative = inhibition is -1.76% (inactive).

For `O=C(Oc1ccccc1)N1CCC2(CCCN(c3ncccn3)C2)CC1`, the activity, negative = inhibition was -23.6% (inactive).

For the compound `COc1ccc(-n2c(=O)c(-c3ccc(Cl)cc3)nc3cnc(N4CCOCC4)nc32)cc1`, the activity, negative = inhibition was 88.4% [activator] (active).

With `N#Cc1ccc(CN2CCCC3(CCN(C(=O)c4cnccn4)CC3)C2)cc1`, the activity, negative = inhibition was -1.62% (inactive).

As to `O=C(c1ccncc1)N1CCC2(CCCN(c3ncccn3)C2)CC1`, the activity, negative = inhibition is 5.19% (inactive).

For the compound `O=C(c1csnn1)N1CCC2(CCCN(c3ccc(-c4ccccc4)cc3)C2)CC1`, the activity, negative = inhibition is 1.9% (inactive).

As for `Cn1c(=O)c(-c2ccccc2)nc2cnc(Oc3ccccc3)nc21`, the activity, negative = inhibition was -0.677% (inactive).

For the compound `O=C(c1ccco1)N1CCC2(CC1)CCN(c1ccccn1)CC2`, the activity, negative = inhibition is -0.852% (inactive).

`Cc1noc(C)c1C(=O)N1CCC2(CC1)CCN(C(c1ccccc1)c1ccccc1)CC2`: the activity, negative = inhibition was 10.1% (inactive).

Consider `O=C(c1ccncc1)N1CCC2(CCN(Cc3cc(C(F)(F)F)cc(C(F)(F)F)c3)CC2)CC1`, for which the activity, negative = inhibition is -0.397% (inactive).

For `O=C(c1cccc(F)c1)N1CCC2(CC1)CCN(c1ccccn1)CC2`, the activity, negative = inhibition was -4.99% (inactive).

For the compound `COc1ncc2nc(C)c(=O)n(CCC#N)c2n1`, the activity, negative = inhibition is -5.09% (inactive).

As to `Cc1cccc(CNc2cc(-c3ccc(N(C)C)cc3)ncn2)c1`, the activity, negative = inhibition is -19.8% (inactive).

For `O=C(Oc1ccccc1)N1CCC2(CC1)CCN(c1ccccn1)CC2`, the activity, negative = inhibition is -7.33% (inactive).

`COc1ccc(C(=O)N2CCC3(CCCN(c4ccc(-c5ccccc5)cc4)C3)CC2)cc1`: the activity, negative = inhibition was 0.229% (inactive).
